Assay results taken from PubChem BioAssay AID624330 (Southern Research Specialized Biocontainment Screening …, 2012).
About 2,100 (0.62%) of roughly 340,000 compounds were called active.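 Rule for the calls: active = first-screen hits whose inhibition reached a set limit at any dose in the follow-up dose series; inconclusive = inhibition above the set first-screen limit but never retested; inactive = the rest.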 Not all results are given here. Results with a measured potency or affinity are listed apart.

What follows are compounds tested against Rac GTPase-activating protein 1 (Homo sapiens) (UniProt Q9H0H5) (assay: MgcRacGAP GTPase-activating activity inhibitors, confirmation, biochemical, ADP Hunter fluorescence, primary and confirmatory (AID 624330;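 note: fluorescence reports GDP produced by GAP-driven GTP hydrolysis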)). Details: MgcRacGAP-stimulated Rac1 GTP hydrolysis, at 30 µM, hits give high values, GST-tagged Rac1 F28L mutant substrate.
Sequence of Rac GTPase-activating protein 1 (Homo sapiens) (Q9H0H5 whole entry, looked up): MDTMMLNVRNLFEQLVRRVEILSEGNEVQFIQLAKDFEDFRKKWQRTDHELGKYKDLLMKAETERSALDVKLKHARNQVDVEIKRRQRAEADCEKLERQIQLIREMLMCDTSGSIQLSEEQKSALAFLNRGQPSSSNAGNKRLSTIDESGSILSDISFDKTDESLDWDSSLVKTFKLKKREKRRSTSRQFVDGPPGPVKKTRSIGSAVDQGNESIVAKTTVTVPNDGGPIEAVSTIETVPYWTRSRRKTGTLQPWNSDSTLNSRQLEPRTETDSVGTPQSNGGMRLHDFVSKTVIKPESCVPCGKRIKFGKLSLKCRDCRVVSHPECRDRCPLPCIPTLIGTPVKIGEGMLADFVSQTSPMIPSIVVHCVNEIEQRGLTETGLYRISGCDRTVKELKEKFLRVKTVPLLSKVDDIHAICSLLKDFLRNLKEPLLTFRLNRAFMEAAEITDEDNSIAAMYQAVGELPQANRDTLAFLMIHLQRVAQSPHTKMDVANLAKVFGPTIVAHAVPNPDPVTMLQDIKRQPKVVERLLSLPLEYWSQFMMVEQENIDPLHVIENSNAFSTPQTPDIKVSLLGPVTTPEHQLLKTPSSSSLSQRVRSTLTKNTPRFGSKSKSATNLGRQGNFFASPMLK

SMILES | inhibition
O=C(O)CCC(=O)Nc1cccc(-c2nc3ccccc3o2)c1 | -9.77% (inactive)
CCN(CC)S(=O)(=O)c1ccc2c(c1)c(=O)c(C(=O)N1CCN(c3ccccc3)CC1)cn2C | 1.44% (inactive)
CCN(CC)CCN1c2ccccc2Sc2ccc3ccccc3c21 | 10.6% (inactive)
CN(C)CCCN1c2ccccc2Sc2ccc3ccccc3c21 | 15.1% (inactive)
OC(CNCC1(N2CCCCC2)CCCCC1)COc1ccc(Cl)cc1Cl (configuration not stated) | 17.6% (inactive)
COc1cc(C(C)=O)ccc1OCC(O)CNCC1(N2CCCCC2)CCCCC1 (configuration not stated) | 27.1% (inactive)
O=C(NCC1CCCO1)c1cc(C(=O)C2CCCCC2)c[nH]1 (configuration not stated) | 4.74% (inactive)
CCCCCOC(=O)CSc1nc2c(c(=O)[nH]c(=O)n2C)n1Cc1ccc(Cl)cc1 | 1.35% (inactive)
O=C(CSc1ccc(-c2ccco2)nn1)Nc1ccc(F)cc1F | 9.4% (inactive)
COc1ccc(/C=C/C(=O)CCC(=O)O)cc1 | 2.46% (inactive)
Cc1ccc(N2CC3=C(C2=O)C(c2ccccc2)NC(=O)N3C)cc1 (configuration not stated) | 6.8% (inactive)
CN1C(=O)NC(c2ccc(O)cc2)C2=C1CN(c1ccccc1)C2=O (configuration not stated) | 10.4% (inactive)
CSc1ccccc1NC(=S)Nc1cc(C)cc(C)c1 | 9.21% (inactive)
COc1ccc(S(=O)(=O)N2CCOCC2)cc1NC(=O)Cc1ccccc1Cl | 5.39% (inactive)
CCN(CC)c1ccc(NC(=O)c2cncc(Br)c2)cc1 | 30.6% (inactive)
CCN(CC)c1ccc(CNc2ccc(Br)cn2)cc1 | 4.81% (inactive)
O=S(=O)(Nc1nc2c(s1)CCCC2)c1ccc2ccccc2c1 | 8.29% (inactive)
CCc1ccc(C(=O)OCC(=O)Nc2cccc(S(=O)(=O)NC3=NCCCCC3)c2)cc1 | 5.3% (inactive)
Nc1nc2cc(S(=O)(=O)NC3=NCCCCC3)ccc2s1 | 38.9% (inactive)
O=S(=O)(NC1=NCCCCC1)c1ccc2ccccc2c1 | 2.56% (inactive)
Cc1ccc(-c2cc(C(=O)N3CCCC3)c3ccccc3n2)s1 | 3.87% (inactive)
CCCCn1c(N)c(N(CCOC)C(=O)CSc2ccc([N+](=O)[O-])cc2)c(=O)[nH]c1=O | 9.47% (inactive)
CC1CC1C(=O)OCC(=O)NNC(=O)c1ccc([N+](=O)[O-])cc1 (configuration not stated) | 2.78% (inactive)
Cc1ccc(-c2cc(C(=O)N/N=C/c3c(C)nn(-c4ccccc4)c3C)n[nH]2)s1 | 3.04% (inactive)
CC(C)NC(=O)N(C)C[C@H]1Oc2ccc(NS(=O)(=O)c3cn(C)cn3)cc2C(=O)N([C@H](C)CO)C[C@@H]1C | 12.3% (inactive)
Cc1cc(Br)ccc1NCc1ccccn1 | 23.4% (inactive)

SMILES | inhibition
O=C(CN1CCN(S(=O)(=O)c2ccc(Br)cc2)CC1)Nc1ccc(F)cc1F | 7.71% (inactive)
CC1(C)CNc2cc([N+](=O)[O-])ccc2S1 | 9.53% (inactive)
CC1(C)CC(=S)Nc2ccccc2S1 | 2.74% (inactive)
CSc1ncccc1C(=O)NC1CCCc2c1cnn2-c1ccc(C)c(C)c1 (configuration not stated) | 3.32% (inactive)
CCOc1cc(/C=N/N=C/c2ccc(O)c(OCC)c2)ccc1O | 9.66% (inactive)
CCOc1cc(/C=N/n2cnnc2)cc(Br)c1O | 14.1% (inactive)
CCOc1cc(/C=N/n2c(C)nc3sc(C)c(C)c3c2=O)ccc1O | 10% (inactive)
CCOc1cc(C=NN2CCCCCC2)ccc1O | 30.4% (inactive)
CN(C)c1nc(C(=O)O)nc(N2CCOCC2)n1 | 7.25% (inactive)
CN(C(=O)c1ccc(NC(=O)Cc2ccc(NC(=O)C3CCCN(C(=O)C4CCCCC4)C3)cc2)cc1)C1CCCC1 (configuration not stated) | 9% (inactive)
O=C(Nc1cccc(NS(=O)(=O)c2ccc(S(=O)(=O)NC3CC3)cc2)c1)c1ccccn1 | 11.8% (inactive)
NC(=O)CSc1nnc(NC(=O)c2cccc(S(=O)(=O)N3CCCCC3)c2)s1 | 7.47% (inactive)
Cc1c(Cl)cccc1NC(=S)NC1CCCC1 | 8.99% (inactive)
CN(c1nc(-c2ccccc2)cs1)C1CCS(=O)(=O)C1 (configuration not stated) | 8.88% (inactive)
CN(C(=O)c1ccco1)c1nc(-c2ccccc2)cs1 | 8.31% (inactive)
Cc1cc(O)ccc1Nc1nc(-c2cccnc2)cs1 | 28.4% (inactive)
Oc1ccc(Nc2nc(-c3cccs3)cs2)cc1 | 19.4% (inactive)
Nc1nc(-c2cccs2)cs1 | 18.1% (inactive)
c1ccc(-c2nc(-c3cccnc3)cs2)cc1 | 7.12% (inactive)
c1csc(-c2csc(-c3cccs3)n2)c1 | 7.41% (inactive)
CN(C(=O)c1cccnc1)c1nc(-c2ccccc2)cs1 | 0.25% (inactive)
COc1cc(OC)c(C(=O)NCCCn2ccnc2)cc1OC | 3.26% (inactive)
O=C(Nc1cccnc1)c1ccco1 | -3.68% (inactive)
CC(=O)N(C)c1ccc(NC(=O)Cc2cccs2)cc1 | -7.79% (inactive)
COC(=O)Cn1c2c(c3cc(C)ccc31)CCCC2NC(C)c1ccccc1 (configuration not stated) | 12.5% (inactive)
CCOc1ccc2nc(N3C(=O)C(O)=C(C(=O)c4ccco4)C3c3ccco3)sc2c1 (configuration not stated) | 10.3% (inactive)

SMILES | inhibition
Cc1ccc2nc(N3C(=O)C(O)=C(C(=O)c4ccc(C)o4)C3c3ccco3)sc2c1 (configuration not stated) | 14.4% (inactive)
CCN1CCN(C(c2cccnc2)c2c(NC(=O)c3ccco3)sc(C)c2C)CC1 (configuration not stated) | 3.07% (inactive)
O=[N+]([O-])c1ccc(O)c(CNCc2ccccc2)c1 | 5.59% (inactive)
CC1CCCC(C)N1/N=C/c1ccc(O)cc1 (configuration not stated) | 21.4% (inactive)
Oc1ccc(N=Cc2ccc(OCc3ccccc3)cc2)cc1 | 9.78% (inactive)
Oc1ccc(C=NC2CCCCC2)cc1 | -1.9% (inactive)
Oc1c(C=Nc2ccccc2)sc2ccccc12 | 6.75% (inactive)
Cc1ccc(C(C(=O)NC2CCCCC2)N(Cc2ccco2)C(=O)Cc2c[nH]c3ccccc23)o1 (configuration not stated) | 9.31% (inactive)
COc1cc(OC)cc(C(=O)NCCCN2CCOCC2)c1 | 5.65% (inactive)
CCc1c(C)nc(SCC(=O)N2CCCCC2)[nH]c1=O | 0.74% (inactive)
O=C1c2ccccc2C(=O)N1CCCCSc1nnc(-c2ccc(OC(F)F)cc2)o1 | -1.82% (inactive)
CC(CNC(=O)Cn1ccc(N)nc1=O)c1ccccc1 (configuration not stated) | -5.59% (inactive)
CCN(CC)c1ccc(/C=C2\C(=N)N3N=C(CC(=O)N4CCOCC4)SC3=NC2=O)cc1 | 5.98% (inactive)
CSc1ccc(/C=C2\C(=N)N3N=C(CC(=O)N4CCOCC4)SC3=NC2=O)cc1 | -13.1% (inactive)
COc1ccc(/C=C2\C(=N)N3N=C(CC(=O)N4CCOCC4)SC3=NC2=O)cc1 | 5.52% (inactive)
COc1cc(/C=C2\C(=N)N3N=C(S(C)(=O)=O)SC3=NC2=O)ccc1OS(=O)(=O)c1ccc(C)cc1 | 23.8% (inactive)
COc1cc(/C=C2/C(=N)N3N=C(CC(=O)N4CCOCC4)SC3=NC2=O)ccc1OCc1ccccc1 | 11.5% (inactive)
COc1cc(/C=C2/C(=N)N3C(=NC2=O)SN=C3S(C)(=O)=O)ccc1OS(=O)(=O)c1ccc(C)cc1 | 11.8% (inactive)
Cc1ccc(/C=C2/C(=N)N3N=C(CC(=O)N4CCCC4)SC3=NC2=O)cc1 | 1.49% (inactive)
Cc1ccc(/C=C2\C(=N)N3N=C(CC(=O)N4CCCCC4)SC3=NC2=O)cc1 | 7.03% (inactive)
CCCc1nc(NC(=O)c2ccccc2)nc(NC(=O)c2ccccc2)n1 | 3.82% (inactive)
Cc1nc(-c2ccccc2)cc(-c2ccccc2)n1 | 12.4% (inactive)
CN1CCN(/N=C/c2ccc(Cl)c(Cl)c2)CC1 | -7.71% (inactive)
Cc1ccc(-c2nc3sc4c(c3c(=O)n2N)CC(C)(C)OC4)cc1 | 3.06% (inactive)
CCO[C@H]1OC(C(=O)NC2CC2)=C[C@@H](c2ccc3c(c2)OCO3)[C@@H]1CCCO | 6.42% (inactive)
CCCCc1ccc(/C=C2\C(=O)ON=C2c2ccccc2)s1 | 2.22% (inactive)

SMILES | inhibition
CSc1nc2sc3c(c2c(=O)n1C)CCC3 | 15.1% (inactive)
O=C(O)c1ccccc1C(=O)Nc1ccc(Nc2ccc([N+](=O)[O-])cc2[N+](=O)[O-])cc1 | 15.6% (inactive)
COc1ccccc1N1C(=O)C2C3CC(c4ccccc4)C(C3)C2C1=O (configuration not stated) | 7.95% (inactive)
O=C(O)CCNS(=O)(=O)c1ccc2c(c1)OCCCO2 | 9.26% (inactive)
Cc1ccc(Cl)c(NC(=O)CN2C(=O)C(C)N(c3ccc(F)cc3)C2=O)c1Cl (configuration not stated) | 15.2% (inactive)
Cc1ccc(N2CC(C(=O)Nc3ccc(N4CCOCC4)cc3)CC2=O)cc1C (configuration not stated) | 1.23% (inactive)
Cc1ccc(N2CC(C(=O)Nc3ccc4c(c3)OCCO4)CC2=O)cc1C (configuration not stated) | 10.2% (inactive)
CC1CCc2sc(C(=O)NC3CCN(Cc4ccccc4)CC3)cc2C1 (configuration not stated) | 3.25% (inactive)
CSc1nsc(/C=C/Nc2ccc(Cl)cc2)c1C#N | 6.16% (inactive)
Cc1nsc(Nc2ccc([N+](=O)[O-])cc2)c1C#N | 2.18% (inactive)
N#Cc1c(Nc2ccccc2)sc(C(=O)c2ccccc2)c1N | -10.7% (inactive)
Cc1nsc(Nc2ccccc2)c1C#N | 4.71% (inactive)
Cn1ncc2c(Nc3cc(Cl)cc(Cl)c3)ncnc21 | 11.1% (inactive)
CN(CC(=O)Nc1ccccc1Cl)C(=O)COC(=O)c1ccccc1[N+](=O)[O-] | 11.2% (inactive)
Cc1cccc(CCN2CCN=C2Nc2ccccc2)c1 | 10.2% (inactive)
CCNS(=O)(=O)c1ccc(NC(=O)c2cccnc2)cc1 | -7.35% (inactive)
COc1cc(/C=N/NC(=O)C2CCN(CC(O)COCc3ccccc3)CC2)cc(OC)c1OC (configuration not stated) | -0.29% (inactive)
C=CCOc1ccc(/C=N/NC(=O)C2CCCC2)cc1OCC | 7.59% (inactive)
COc1ccc(/C=N/NC(=O)c2cc(C3CC3)[nH]n2)cc1OC | 7.5% (inactive)
Cn1cc(C(=O)N/N=C/c2cccc(O)c2)ccc1=O | 7.64% (inactive)
CCOc1cc(/C=N/NC(=O)C2CCCC2)ccc1OC(C)C | 7.91% (inactive)
CCOc1cccc(/C=N/NC(=O)c2cc(C3CC3)[nH]n2)c1O | 9.09% (inactive)
COc1ccc(/C=N/NC(=O)c2ccc(=O)n(C)c2)cc1OC | 11.2% (inactive)
CCOc1ccc(/C=N/NC(=O)C2CC2)cc1OC | 4.39% (inactive)
